# Where “and” joins values, the source holds several entries; their conditions need not be identical. Equal entries are not always repeated.
# What was measured:
# [1] = biological target: Platelet-derived growth factor receptor beta (Homo sapiens) (UniProt P09619); conditions: at 1 µM;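 also: each value is a mean percent inhibition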
# [2] = biological target: Tyrosine-protein kinase FRK (Homo sapiens) (UniProt P42685); conditions: at 0.1 µM
# [3] = biological target: Tyrosine-protein kinase FRK (Homo sapiens) (UniProt P42685); conditions: at 1 µM
# [4] = biological target: Protein-tyrosine kinase 2-beta (Homo sapiens) (UniProt Q14289); conditions: at 0.1 µM
# [5] = biological target: Protein-tyrosine kinase 2-beta (Homo sapiens) (UniProt Q14289); conditions: at 1 µM
# [6] = biological target: Proto-oncogene tyrosine-protein kinase receptor Ret (Homo sapiens) (UniProt P07949); conditions: at 0.1 µM
# [7] = biological target: Proto-oncogene tyrosine-protein kinase receptor Ret (Homo sapiens) (UniProt P07949); conditions: at 1 µM
# [8] = system: Proto-oncogene tyrosine-protein kinase receptor Ret (Homo sapiens), P07949 [V804L]; conditions: at 0.1 µM
# [9] = system: Proto-oncogene tyrosine-protein kinase receptor Ret (Homo sapiens), P07949 [V804L]; conditions: at 1 µM
# [10] = system: Proto-oncogene tyrosine-protein kinase receptor Ret (Homo sapiens), P07949 [Y791F]; conditions: at 0.1 µM
# [11] = system: Proto-oncogene tyrosine-protein kinase receptor Ret (Homo sapiens), P07949 [Y791F]; conditions: at 1 µM
# [12] = biological target: Macrophage-stimulating protein receptor (Homo sapiens) (UniProt Q04912); conditions: at 0.1 µM
# [13] = biological target: Macrophage-stimulating protein receptor (Homo sapiens) (UniProt Q04912); conditions: at 1 µM
# [14] = biological target: Proto-oncogene tyrosine-protein kinase ROS (Homo sapiens) (UniProt P08922); conditions: at 0.1 µM
# [15] = biological target: Proto-oncogene tyrosine-protein kinase ROS (Homo sapiens) (UniProt P08922); conditions: at 1 µM
# [16] = biological target: Proto-oncogene tyrosine-protein kinase Src (Homo sapiens) (UniProt P12931); conditions: at 0.1 µM
# [17] = biological target: Proto-oncogene tyrosine-protein kinase Src (Homo sapiens) (UniProt P12931); conditions: at 1 µM
# [18] = biological target: Tyrosine-protein kinase Srms (Homo sapiens) (UniProt Q9H3Y6); conditions: at 0.1 µM
# [19] = biological target: Tyrosine-protein kinase Srms (Homo sapiens) (UniProt Q9H3Y6); conditions: at 1 µM
# [20] = biological target: Tyrosine-protein kinase SYK (Homo sapiens) (UniProt P43405); conditions: at 0.1 µM;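 also: reported percentages are mean inhibition values for SYK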
# Proto-oncogene tyrosine-protein kinase ROS (Homo sapiens), sequence (P08922 whole entry): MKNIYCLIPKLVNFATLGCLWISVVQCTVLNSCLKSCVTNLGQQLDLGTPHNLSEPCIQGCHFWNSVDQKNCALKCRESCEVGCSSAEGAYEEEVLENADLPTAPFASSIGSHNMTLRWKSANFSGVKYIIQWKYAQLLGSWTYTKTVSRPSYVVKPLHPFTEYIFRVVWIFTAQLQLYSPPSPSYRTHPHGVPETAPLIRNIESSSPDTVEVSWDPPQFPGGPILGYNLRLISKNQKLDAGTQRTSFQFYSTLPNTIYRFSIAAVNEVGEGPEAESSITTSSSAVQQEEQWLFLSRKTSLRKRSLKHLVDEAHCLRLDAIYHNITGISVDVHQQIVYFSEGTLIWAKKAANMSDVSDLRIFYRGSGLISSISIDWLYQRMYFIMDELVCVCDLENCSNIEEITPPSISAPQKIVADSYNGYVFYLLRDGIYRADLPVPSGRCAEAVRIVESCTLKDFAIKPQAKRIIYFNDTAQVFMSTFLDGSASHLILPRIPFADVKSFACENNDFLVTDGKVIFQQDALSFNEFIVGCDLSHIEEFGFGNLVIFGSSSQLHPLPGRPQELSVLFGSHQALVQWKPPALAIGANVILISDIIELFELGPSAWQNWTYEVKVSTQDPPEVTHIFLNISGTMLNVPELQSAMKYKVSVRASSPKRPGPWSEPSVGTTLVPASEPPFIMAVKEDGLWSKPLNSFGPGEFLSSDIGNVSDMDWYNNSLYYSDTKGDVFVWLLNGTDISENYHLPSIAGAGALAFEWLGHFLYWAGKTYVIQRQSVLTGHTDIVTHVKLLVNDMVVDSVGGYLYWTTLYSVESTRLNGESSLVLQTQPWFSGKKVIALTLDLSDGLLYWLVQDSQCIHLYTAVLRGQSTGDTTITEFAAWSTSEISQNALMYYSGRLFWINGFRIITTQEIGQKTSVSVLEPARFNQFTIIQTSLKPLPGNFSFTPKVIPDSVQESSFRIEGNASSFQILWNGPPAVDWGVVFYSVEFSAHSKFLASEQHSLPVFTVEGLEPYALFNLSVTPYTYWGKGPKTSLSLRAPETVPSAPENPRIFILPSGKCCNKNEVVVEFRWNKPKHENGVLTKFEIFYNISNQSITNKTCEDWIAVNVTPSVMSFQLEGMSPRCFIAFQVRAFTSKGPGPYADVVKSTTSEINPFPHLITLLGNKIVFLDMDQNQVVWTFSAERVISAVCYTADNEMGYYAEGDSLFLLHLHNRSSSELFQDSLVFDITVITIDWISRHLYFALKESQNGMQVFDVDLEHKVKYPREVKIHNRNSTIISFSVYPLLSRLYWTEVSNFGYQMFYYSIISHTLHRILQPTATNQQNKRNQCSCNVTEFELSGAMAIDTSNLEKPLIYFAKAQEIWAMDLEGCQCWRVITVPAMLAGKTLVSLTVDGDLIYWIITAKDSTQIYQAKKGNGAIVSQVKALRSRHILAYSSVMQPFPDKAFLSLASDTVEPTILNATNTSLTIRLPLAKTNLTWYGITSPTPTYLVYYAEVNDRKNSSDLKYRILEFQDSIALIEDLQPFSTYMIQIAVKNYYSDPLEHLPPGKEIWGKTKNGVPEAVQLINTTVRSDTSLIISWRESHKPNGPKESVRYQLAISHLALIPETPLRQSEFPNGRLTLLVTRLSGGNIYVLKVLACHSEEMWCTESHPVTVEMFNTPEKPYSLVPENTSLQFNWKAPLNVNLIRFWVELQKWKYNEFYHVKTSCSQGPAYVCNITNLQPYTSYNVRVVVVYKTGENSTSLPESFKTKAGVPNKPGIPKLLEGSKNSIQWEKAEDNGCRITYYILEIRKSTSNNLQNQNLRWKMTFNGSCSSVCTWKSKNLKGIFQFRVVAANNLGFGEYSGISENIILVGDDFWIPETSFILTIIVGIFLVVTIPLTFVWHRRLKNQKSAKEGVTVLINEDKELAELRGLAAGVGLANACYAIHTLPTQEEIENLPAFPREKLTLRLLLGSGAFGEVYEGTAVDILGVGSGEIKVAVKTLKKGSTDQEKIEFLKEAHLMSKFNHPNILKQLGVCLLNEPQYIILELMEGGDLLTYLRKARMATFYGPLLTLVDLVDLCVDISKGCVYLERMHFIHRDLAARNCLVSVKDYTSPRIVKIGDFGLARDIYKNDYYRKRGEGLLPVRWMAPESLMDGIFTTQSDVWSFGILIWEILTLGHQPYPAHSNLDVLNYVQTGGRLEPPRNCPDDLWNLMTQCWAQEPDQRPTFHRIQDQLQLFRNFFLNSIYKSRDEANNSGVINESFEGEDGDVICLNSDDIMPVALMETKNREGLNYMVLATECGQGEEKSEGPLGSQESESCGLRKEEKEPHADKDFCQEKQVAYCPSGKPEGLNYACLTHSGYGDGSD
# Proto-oncogene tyrosine-protein kinase receptor Ret (Homo sapiens), P07949 [V804L], sequence (P07949 whole entry V804L): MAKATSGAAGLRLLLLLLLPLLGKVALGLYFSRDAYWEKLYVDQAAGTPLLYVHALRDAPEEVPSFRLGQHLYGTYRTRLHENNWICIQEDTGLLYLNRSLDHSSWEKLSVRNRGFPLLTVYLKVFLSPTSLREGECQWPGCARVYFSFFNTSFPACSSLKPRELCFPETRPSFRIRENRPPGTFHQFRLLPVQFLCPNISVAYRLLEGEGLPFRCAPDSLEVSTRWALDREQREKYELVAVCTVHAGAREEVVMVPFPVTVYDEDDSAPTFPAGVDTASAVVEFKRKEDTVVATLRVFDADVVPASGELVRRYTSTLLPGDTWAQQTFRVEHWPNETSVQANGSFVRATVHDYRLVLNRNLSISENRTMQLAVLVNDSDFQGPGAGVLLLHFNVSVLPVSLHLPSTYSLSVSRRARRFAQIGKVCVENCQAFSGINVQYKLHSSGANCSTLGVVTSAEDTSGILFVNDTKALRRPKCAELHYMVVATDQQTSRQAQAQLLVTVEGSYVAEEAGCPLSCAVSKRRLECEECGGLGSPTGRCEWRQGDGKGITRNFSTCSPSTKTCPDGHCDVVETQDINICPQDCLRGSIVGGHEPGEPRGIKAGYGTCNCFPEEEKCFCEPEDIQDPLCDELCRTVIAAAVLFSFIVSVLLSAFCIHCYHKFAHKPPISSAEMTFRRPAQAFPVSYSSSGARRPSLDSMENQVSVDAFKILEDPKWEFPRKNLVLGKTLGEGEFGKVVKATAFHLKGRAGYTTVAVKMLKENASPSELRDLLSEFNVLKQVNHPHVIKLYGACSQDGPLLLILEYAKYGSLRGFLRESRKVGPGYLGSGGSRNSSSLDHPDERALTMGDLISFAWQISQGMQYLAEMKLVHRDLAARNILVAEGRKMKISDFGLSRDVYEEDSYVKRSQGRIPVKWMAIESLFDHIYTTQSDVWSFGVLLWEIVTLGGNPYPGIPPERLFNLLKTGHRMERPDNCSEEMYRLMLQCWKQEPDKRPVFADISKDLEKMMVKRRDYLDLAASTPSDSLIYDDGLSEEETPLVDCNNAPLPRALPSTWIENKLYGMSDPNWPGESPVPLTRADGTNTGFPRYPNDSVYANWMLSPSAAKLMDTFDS
# Platelet-derived growth factor receptor beta (Homo sapiens), sequence (P09619 whole entry): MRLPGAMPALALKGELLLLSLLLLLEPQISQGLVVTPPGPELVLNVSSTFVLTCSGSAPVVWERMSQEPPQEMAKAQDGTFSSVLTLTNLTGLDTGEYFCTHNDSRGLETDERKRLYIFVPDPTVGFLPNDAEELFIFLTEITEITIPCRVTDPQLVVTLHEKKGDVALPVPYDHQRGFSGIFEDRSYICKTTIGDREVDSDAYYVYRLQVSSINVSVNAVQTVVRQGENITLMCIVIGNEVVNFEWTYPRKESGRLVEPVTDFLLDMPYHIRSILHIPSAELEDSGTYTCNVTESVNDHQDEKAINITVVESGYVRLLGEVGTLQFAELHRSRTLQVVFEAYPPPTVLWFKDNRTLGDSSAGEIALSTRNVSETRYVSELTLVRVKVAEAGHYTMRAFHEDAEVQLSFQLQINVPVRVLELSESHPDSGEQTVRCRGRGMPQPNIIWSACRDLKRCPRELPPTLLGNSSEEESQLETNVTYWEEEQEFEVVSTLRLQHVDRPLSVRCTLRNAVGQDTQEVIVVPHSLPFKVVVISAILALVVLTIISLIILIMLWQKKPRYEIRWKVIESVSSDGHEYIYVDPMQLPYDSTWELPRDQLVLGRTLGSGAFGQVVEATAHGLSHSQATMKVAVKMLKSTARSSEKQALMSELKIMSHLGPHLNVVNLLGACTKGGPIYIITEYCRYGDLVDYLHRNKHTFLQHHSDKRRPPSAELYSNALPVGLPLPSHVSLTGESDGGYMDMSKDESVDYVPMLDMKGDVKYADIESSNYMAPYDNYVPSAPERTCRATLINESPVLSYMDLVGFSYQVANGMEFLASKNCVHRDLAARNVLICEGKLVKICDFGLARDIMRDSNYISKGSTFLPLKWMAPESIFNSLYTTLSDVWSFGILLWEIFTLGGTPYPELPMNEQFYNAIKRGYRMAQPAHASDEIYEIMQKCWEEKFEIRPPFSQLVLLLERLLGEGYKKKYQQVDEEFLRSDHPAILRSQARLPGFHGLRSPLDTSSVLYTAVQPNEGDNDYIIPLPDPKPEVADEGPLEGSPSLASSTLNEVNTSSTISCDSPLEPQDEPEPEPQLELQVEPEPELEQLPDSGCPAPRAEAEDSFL
# Proto-oncogene tyrosine-protein kinase receptor Ret (Homo sapiens), P07949 [Y791F], sequence (P07949 whole entry Y791F): as the sequence (P07949 whole entry V804L) above, with Y791F, L804V counted along it
# Tyrosine-protein kinase FRK (Homo sapiens), sequence (P42685 whole entry): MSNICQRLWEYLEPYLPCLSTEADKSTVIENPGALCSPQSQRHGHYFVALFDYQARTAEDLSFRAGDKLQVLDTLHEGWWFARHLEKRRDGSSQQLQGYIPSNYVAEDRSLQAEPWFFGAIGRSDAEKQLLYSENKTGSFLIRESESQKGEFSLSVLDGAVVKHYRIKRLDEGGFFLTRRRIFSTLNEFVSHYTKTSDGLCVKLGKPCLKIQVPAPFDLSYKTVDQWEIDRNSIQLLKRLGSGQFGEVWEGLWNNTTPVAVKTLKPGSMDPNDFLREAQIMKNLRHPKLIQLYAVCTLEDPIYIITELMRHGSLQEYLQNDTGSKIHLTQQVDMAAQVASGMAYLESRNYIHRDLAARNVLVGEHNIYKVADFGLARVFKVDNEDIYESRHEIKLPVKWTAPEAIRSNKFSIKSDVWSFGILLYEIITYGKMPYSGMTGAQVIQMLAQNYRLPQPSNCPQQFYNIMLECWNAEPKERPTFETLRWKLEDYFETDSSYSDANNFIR
Structure (SMILES),inhibition [1],inhibition [2],inhibition [3],inhibition [4],inhibition [5],inhibition [6],inhibition [7],inhibition [8],inhibition [9],inhibition [10],inhibition [11],inhibition [12] [%],inhibition [13],inhibition [14],inhibition [15],inhibition [16],inhibition [17],inhibition [18],inhibition [19],inhibition [20]
c1cnn2ncc(-c3ccnc(NCCCN4CCOCC4)n3)c2c1,4.61%,0.16%,0.39%,9.94%,6.44%,4.78%,0.87%,2.98%,2.2%,6.04%,0.64%,7.49,0.88%,5.24%,8.64%,2.26%,5.93%,0.14%,1.41%,-6.13%
COC(=O)Nc1nc2cc(Oc3ccc(NC(=O)Nc4ccccc4)cc3)ccc2[nH]1,20.8%,1.73%,1.93%,-1.17%,6.99%,11.1%,26.6%,8.3%,13.8%,15.3%,25.8%,7.21,8.17%,2.15%,2.86%,5.93%,7.76%,0.48%,-1.09%,-5.19%
Nc1nccc(-c2c(-c3ccc(F)cc3)ncn2C2CCNCC2)n1,32% and 25.6%,0.53% and 0.26%,1.84% and 3.88%,-6.28% and 0.77%,-3.71% and 3.63%,-0.37% and 2.86%,14.1% and 4.3%,0.39% and 2.71%,9.24% and 2.58%,0.26% and 3.84%,18.1% and 7.68%,7.21,-1.75% and 1.85%,1.07% and 4.79%,8.31% and 7.82%,-4.6% and -5.2%,0.47% and 5.61%,-1% and 0.6%,1.09% and -0.34%,0.33% and 1.19%
COc1cc(N2CCN(C(C)C)CC2)ccc1Nc1nc(Nc2cccc(F)c2C(=O)O)c2cc[nH]c2n1,6.82%,4.04%,4.07%,90.6%,96.4%,4.88%,5.6%,3.85%,12.1%,4.5%,11.6%,0.36,2.96%,13.8%,54.7%,-3.89%,8.5%,-1.76%,5.01%,-4.66%
O=C1Nc2ccccc2/C1=C1\CCc2cc(O)ccc21,47.9%,2.6%,3.64%,18.3%,44%,23%,66.3%,36.1%,73.6%,25.8%,64.6%,5.94,2.23%,10.8%,18.6%,-0.52%,15.2%,-1.04%,-4.06%,-8.61%
CNC(=O)c1sc(-n2cnc3cc(OC)c(OC)cc32)cc1OCc1ccccc1C(F)(F)F,44.2%,1.48%,3.75%,-3.85%,0.13%,1.78%,9.67%,6.14%,11.4%,8.02%,14.2%,1.42,3.32%,3.19%,5.06%,6.71%,8.35%,-1.1%,0.5%,-0.5%
NC(=O)c1ccc2c(-c3ccnc(NCCCO)n3)c(-c3ccc(F)cc3)nn2c1,18.2%,4.1%,3.97%,17.1%,12.2%,5.55%,16.6%,1.73%,4.71%,6.62%,19.4%,2.03,9.13%,8.51%,10.6%,0.24%,12.9%,15%,4.79%,-5.36%
COc1cc(N2CCN(C(C)C)CC2)ccc1Nc1nc(Nc2cccc3ncccc23)c2cc[nH]c2n1,8.9%,0.82%,1.26%,15.2%,93.1%,4.55%,3.04%,7.14%,14%,8.29%,14.2%,-0.12,1.56%,7.82%,45.3%,2%,0.42%,0.04%,0.63%,-1.08%
CNC(=O)c1ncccc1Nc1nc(Nc2cc3c(cc2OC)CCCN3C(=O)CN(C)C)nc2[nH]ccc12,27.1%,2.49%,2.98%,37.8%,95.7%,7.39%,9.1%,7.91%,20.4%,7.98%,27.1%,-2.25,6.45%,83.4%,87.7%,0.68%,8.9%,0.09%,-0.71%,-1.3%
Cn1c(-c2nonc2N)nc2cnccc21,6.81%,0.98%,1.06%,8.49%,4.49%,2.99%,4.58%,2.88%,1.31%,3.98%,7.82%,5.57,-0.92%,2.77%,3.73%,-0.58%,6.9%,0.1%,4.56%,-1.4%
Fc1ccc(Nc2nccc(-c3c(-c4ccc(C(F)(F)F)cc4)nn4ncccc34)n2)cc1F,3.62%,0.45%,0.39%,4.12%,9.36%,4%,6.84%,1.24%,-1.13%,5.34%,4.13%,-2.05,4.5%,6.56%,8.15%,-0.44%,6.45%,0.3%,-1.61%,-5.43%
CCOc1ccc2c(-c3ccnc(Nc4cc(OC)cc(C(F)(F)F)c4)n3)cnn2n1,29.3%,-0.17%,-0.61%,4.61%,21.2%,2.73%,13.2%,1.94%,5.01%,2.94%,5.26%,8,7.47%,4.18%,20.7%,-3.54%,16.3%,2.39%,4.4%,-3.45%
COc1c(C(N)=O)cc(-c2ccc(Cl)cc2)cc1-c1ccc(S(N)(=O)=O)cc1,1.5%,2.55%,3.5%,5.92%,12.1%,2.82%,4.87%,6.61%,9.45%,6.18%,7.43%,6.88,6.97%,12.2%,14.6%,10.9%,14.6%,-1.8%,-2.15%,1.78%

# Reference: ChEMBL document CHEMBL1961873, “Compounds: GSK PKIS; Assays: Nanosyn kinase panel” (2012)
